Consider 13 compounds from PubChem BioAssay (NCI).

Test systems include NCI-H23 lung; NCI-H226 lung; NCI-H322M lung; HOP-62 NSCLC; NCI-H460 lung; HOP-92 NSCLC; NCI-H522 lung; A549/ATCC NSCLC; 786-0 renal; COLO 205 colon.
Holding throughout (assay): NCI-60 one-dose screen, 48 h (100 = growth as untreated, 0 = no growth, -100 = all killed)
Conditions in all cases: 10 µM unless noted

Molecules are shown by their SMILES. The panel holds about 83,000 compounds, 20% with a hit somewhere; the sample as a whole holds those more often.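 48-hour exposure, single concentration, 96-well plates; percent growth endpoint where 0 means no net growth. Active: below 10.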 Values without a mark were called inactive. Active and inactive are the calls of the source.

Regarding `CCOC(=O)C/C(C)=N\NC(=O)c1ccncc1`, the growth is 101% in the experiment with NCI-H23 lung; 112% in the experiment with NCI-H226 lung; 90.6% with NCI-H322M lung; 97.7% in the experiment on HOP-62 NSCLC; 103% in the experiment on NCI-H460 lung; -2.59% (active) in the experiment on HOP-92 NSCLC. Also, the growth was 95.3% with NCI-H522 lung, 105% in the experiment on A549/ATCC NSCLC, 92.1% with 786-0 renal and 124% in the experiment on COLO 205 colon.
On to `C=C1C(=O)O[C@H]2[C@H]1CC/C(COC(=O)C(=O)c1cn(C)c3ccc(OC)cc13)=C\CC[C@@]1(C)O[C@@H]21`, for which the growth with NCI-H23 lung is -36.1% (active); in the experiment with NCI-H226 lung, -67.5% (active); in the experiment with NCI-H322M lung, -62.2% (active); in the experiment on HOP-62 NSCLC it was -45.9% (active); in the experiment on NCI-H460 lung, -76.3% (active); in the experiment on HOP-92 NSCLC, -72.3% (active). Further, the growth is -61.4% (active) in the experiment with NCI-H522 lung, -62% (active) with A549/ATCC NSCLC, -87.4% (active) in the experiment with 786-0 renal and -57% (active) in the experiment on COLO 205 colon.
For `C=C1C(=O)O[C@H]2[C@H]1CC/C(COC(=O)C(=O)c1c[nH]c3ccccc13)=C\CC[C@@]1(C)O[C@@H]21`, the growth in the experiment on NCI-H23 lung was -42.8% (active); in the experiment with NCI-H226 lung, -61.6% (active); in the experiment on NCI-H322M lung, 24.6%; in the experiment with HOP-62 NSCLC it was 2.66% (active); in the experiment with NCI-H460 lung it was 6.72% (active); in the experiment on HOP-92 NSCLC, -74.3% (active). The growth with NCI-H522 lung is -62% (active); in the experiment with A549/ATCC NSCLC, 9.03% (active); in the experiment on 786-0 renal it was -75.8% (active); in the experiment on COLO 205 colon, -62.2% (active).
For the compound `COc1cc(C2CC(=O)Nc3c2c(C)nn3-c2nc3ccccc3[nH]2)c(OC)c2c1OCO2` (stereo not given), the growth in the experiment with NCI-H23 lung is 86.9%; in the experiment on NCI-H226 lung it was 84.8%; in the experiment on NCI-H322M lung, 86.9%; in the experiment on HOP-62 NSCLC, 75.8%; in the experiment on NCI-H460 lung it was 66.7%; in the experiment with HOP-92 NSCLC, 85%. For the same compound, the growth in the experiment on NCI-H522 lung is 71.2%; in the experiment with A549/ATCC NSCLC, 52.4%; in the experiment with 786-0 renal, 78.6%; in the experiment on COLO 205 colon, 91.9%.
Take `CC/C=C\C/C=C\C[C@H](O)C/C=C1/C(=O)C=C[C@@H]1C/C=C\CCCC(=O)O`: the growth with NCI-H23 lung was 61.8%; in the experiment on NCI-H226 lung it was 59.6%; in the experiment on NCI-H322M lung, 53.4%; with HOP-62 NSCLC, 62.8%; with NCI-H460 lung, 31.8%; with HOP-92 NSCLC it was 87.3%. Further, the growth with NCI-H522 lung was -22.8% (active); in the experiment on A549/ATCC NSCLC, 57.3%; in the experiment on 786-0 renal it was -38.7% (active); with COLO 205 colon, 27%.
Take `COc1cc(C2CC(c3cc(OC)c(OCCCOc4ccc(-n5c(/C=C/c6ccccc6)nc6ccccc6c5=O)cc4)c(OC)c3)=NO2)cc(OC)c1OC` (stereo not given): the growth in the experiment on NCI-H23 lung is 112%; in the experiment with NCI-H226 lung it was 110%; with NCI-H322M lung it was 123%; in the experiment on HOP-62 NSCLC, 122%; with NCI-H460 lung, 113%; with HOP-92 NSCLC, 42.5%. Further, the growth was 91.1% with NCI-H522 lung, 99.7% in the experiment on A549/ATCC NSCLC, 108% with 786-0 renal and 115% in the experiment with COLO 205 colon.
With `Cc1ccc(S(=O)(=O)Oc2cc(OS(=O)(=O)c3ccc(C)cc3)cc(OS(=O)(=O)c3ccc(C)cc3)c2)cc1`, the growth with NCI-H23 lung is 98.9%; in the experiment with NCI-H226 lung, 101%; with NCI-H322M lung, 140%; in the experiment with HOP-62 NSCLC it was 101%; in the experiment with NCI-H460 lung, 100%; in the experiment on HOP-92 NSCLC, 72.1%. Further, the growth in the experiment on NCI-H522 lung was 80.8%; with A549/ATCC NSCLC, 97.5%; with 786-0 renal, 101%; in the experiment on COLO 205 colon, 114%.
In the case of `COc1ccc(-c2[nH]c(=S)n(C(CC3(C)NCC(=O)N3n3c(-c4ccccc4)cc(C)nc3=S)c3ccc(OC)cc3)c(=O)c2Br)cc1` (stereo not given), the growth in the experiment on NCI-H23 lung was 70.8%; in the experiment on NCI-H226 lung, 57.1%; with NCI-H322M lung it was 82.2%; in the experiment with HOP-62 NSCLC, 66.9%; in the experiment with NCI-H460 lung it was 73.1%; with HOP-92 NSCLC, 38.5%. Also, the growth in the experiment on NCI-H522 lung was 42.4%; with A549/ATCC NSCLC, 72%; in the experiment with 786-0 renal it was 83.3%; with COLO 205 colon, 74.9%.
With `COc1cc2nc(Cl)nc(Nc3ccc(S(=O)(=O)Nc4nccs4)cc3)c2cc1OC`, the growth is 101% in the experiment on NCI-H23 lung; 91.9% with NCI-H226 lung; 102% in the experiment with NCI-H322M lung; 92% in the experiment with HOP-62 NSCLC; 106% in the experiment on NCI-H460 lung; 118% in the experiment with HOP-92 NSCLC. In addition, the growth with NCI-H522 lung was 91.3%; in the experiment with A549/ATCC NSCLC, 102%; in the experiment with 786-0 renal, 101%; with COLO 205 colon, 110%.
`CS(=O)(=O)c1ccc(Nc2nc(N[C@H]3CCCC[C@H]3N)nc3cc[nH]c(=O)c23)cc1`: the growth is -5.38% (active) in the experiment on NCI-H23 lung; -4.65% (active) with NCI-H226 lung; 24.1% with NCI-H322M lung; 21.1% with HOP-62 NSCLC; 12.4% with NCI-H460 lung; -8.34% (active) in the experiment with HOP-92 NSCLC. Besides, the growth with NCI-H522 lung is -37% (active); in the experiment with A549/ATCC NSCLC it was 33.6%; in the experiment on 786-0 renal it was 22.5%; in the experiment with COLO 205 colon it was -3.93% (active).
Regarding `COC(=O)c1ccc(CSc2nnc(-c3c(C)nc4ccc(C)cn34)o2)cc1`, the growth was 85.9% with NCI-H23 lung; 95.2% in the experiment with NCI-H226 lung; 98.2% in the experiment with NCI-H322M lung; 89.6% with HOP-62 NSCLC; 109% in the experiment with NCI-H460 lung; 92% in the experiment on HOP-92 NSCLC. For the same compound, the growth with NCI-H522 lung is 83.5%; in the experiment on A549/ATCC NSCLC, 103%; in the experiment on 786-0 renal it was 91.8%; with COLO 205 colon, 117%.
Turning to `CC1=NOC(=O)/C1=C\c1ccc(O)cc1`, the growth was 102% with NCI-H23 lung; 108% in the experiment on NCI-H226 lung; 95.2% in the experiment with NCI-H322M lung; 99.5% in the experiment on HOP-62 NSCLC; 109% in the experiment with NCI-H460 lung; 101% in the experiment on HOP-92 NSCLC. Further, the growth in the experiment with NCI-H522 lung was 97.5%; in the experiment with A549/ATCC NSCLC, 97.4%; in the experiment with 786-0 renal, 101%; in the experiment with COLO 205 colon, 109%.
Regarding `O=C1OC(c2nc3ccccc3s2)=C/C1=C\c1ccc(O)cc1`, the growth with NCI-H23 lung was 98.9%; in the experiment on NCI-H226 lung, 99.5%; with NCI-H322M lung, 110%; in the experiment with HOP-62 NSCLC, 91.8%; in the experiment on NCI-H460 lung, 101%; in the experiment on HOP-92 NSCLC, 87.9%. For the same compound, the growth in the experiment with NCI-H522 lung was 91.4%; in the experiment with A549/ATCC NSCLC it was 109%; in the experiment with 786-0 renal, 107%; in the experiment on COLO 205 colon, 102%.
